KB-V1 cytotox – KB-V1 MDR subline cytotoxicity; KB-V1 MDR cells viability, CellTiter-Glo, 72 h; Potency, µM (titrated, usually from 46.1 µM), actives largely listed as cytotoxic; actives 3.4% (n = 400,000); AID 1347076; also: nearly all actives have a fitted effect of over 60% in size
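Readout: CellTiter-Glo luminescence, 10 min after addition. Cells: KB-V1 MDR subline, 72 h at 37 degrees C with compound. Analysis: corrected, normalized data fitted to concentration-effect curves.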
IL1B secr inh – blocks inflammasome-driven IL-1 beta release; THP-1 LPS/ATP IL-1B secretion, AlphaLISA, 16 h; active compounds read low; activity change, % at 57.5 µM; actives 4.7% (n = 360,000); in the data active = activity change below about -50%; inconclusive = mostly about -30% to -49%
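THP-1 cells pretreated 1 hr with compounds (up to 57.5 uM final), then stimulated with LPS (250 ng/mL final) plus ATP (1.25 mM final); secreted IL-1B measured by AlphaLISA after 16 hr, decreased signal indicating inhibition.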
KB-3-1 cytotox – kills parental KB-3-1 adenocarcinoma cells; Potency, µM (series often up to 46.1 µM), most hits filed as cytotoxic; actives 1.4% (n = 400,000); KB-3-1 viability, CellTiter-Glo ATP luminescence, 72 h; also: nearly all actives have a fitted effect of over 60% in size
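Multi-concentration cytotoxicity screen in KB-3-1 cells grown in DMEM lacking phenol red with 10% FBS. After 72 h at 37 °C with compound, ATP-dependent luminescence was recorded.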
SW480 rereplic – inducers of DNA re-replication in SW480 colon cancer cells | SW480 DNA re-replication, Hoechst DNA content imaging, 48 h | Potency, µM (doses to about 46.1 µM), most hits filed as activators | actives 1.8% (n = 340,000); also: nearly all actives have a fitted effect of over 55% in size
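DNA re-replication was detected as more nuclei of elevated Hoechst intensity after 48 hr exposure to compound (23 nL pinned per well of 250 cells).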
MCF10A rereplic – inducers of DNA re-replication in MCF 10A breast cells | Potency, µM (titrated, usually from 46.1 µM), hits mostly activators | MCF 10A DNA re-replication, Hoechst nuclear intensity, 48 h | actives 2.9% (n = 350,000); also: nearly all actives have a fitted effect of over 50% in size
Numbers stand for hits; - = inactive; ? = inconclusive; . = no result given; [ ] = another dose, or the depositor's remark. Compounds with a hit are over-represented: about 9.9% of the library has one in this group of screens. Unless noted, calls follow the shape of the dose curve; as a rule, active = well fitted curve in the direction sought with a large enough effect; inconclusive = small, poorly fitted or top-dose-only effect, or another doubt; inactive = no such curve, though single readings can be large; an effect the other way counts as inactive or inconclusive.

SMILES	KB-V1 cytotox	IL1B secr inh	KB-3-1 cytotox	SW480 rereplic	MCF10A rereplic
O=C(CN(c1cccc(C(F)(F)F)c1)S(=O)(=O)c1ccc(Cl)c([N+](=O)[O-])c1)NCc1ccc(F)cc1	-	-99	?	?	2.9µM
Cc1ccc(S(=O)(=O)Nc2ccc(Br)cc2C(NCC(=O)O)c2ccccc2)cc1 (stereo not given)	?	-	-	-	?
CCCc1c(-c2cccc(Cl)c2)ncn1CCc1ccccc1OC	15µM	-	?	.	.
c1ccc(C2C3=C(CCCC3)Nc3ncnn32)cc1 (stereo not given)	-	-	-	-	-
COc1cccc(-c2nc(NCc3ccccc3)c3ccccc3n2)c1O	-	-	-	-	-
O=C(Nc1nncs1)c1cccc(S(=O)(=O)N2CCc3ccccc32)c1	-	-	-	-	?
Cc1ccccc1CN1N=C(/C=C/c2ccccc2)CCC1=O	?	-	-	-	-
CCOC(=O)c1ccc(NC(=O)Nc2cccc(C)n2)cc1	?	-	-	-	-
CCCCn1c(N)c(N(CC(C)C)C(=O)c2ccc(-c3ccc(Cl)cc3)o2)c(=O)[nH]c1=O	?	?	?	-	23.1µM
Cc1ccc(N(Cc2ccccc2)C(=O)c2cc(S(=O)(=O)N3CCOCC3)ccc2F)cc1	9.2µM	-	-	-	-
COc1ccc(N(CC(O)Cn2c3ccccc3c3ccccc32)S(=O)(=O)c2ccccc2)cc1 (stereo not given)	23µM	-	?	?	-
C=CCOc1ccccc1CN(C(=O)CCl)c1ccc2c(c1)OCO2	?	-106.0	?	5.17µM	?
C[C@H](c1ccccc1)N1C[C@H](COCc2ccccc2)Oc2cc(N3CC[C@@H](O)C3)ccc2S1(=O)=O	23.1µM	-	-	.	.
CCCn1c2ccc(C)cc2c2n[nH]c(=S)nc21	-	-	-	14.6µM	-
Cc1ccc(C(=O)N2CCN(Cc3ccc4c(c3)OCO4)CC2)o1	-	-	-	-	-
O=C1CC(c2nnc(Cc3ccc(F)cc3)o2)CN1c1ccccc1 (stereo not given)	-	.	-	.	.
Cc1ccc(CC(=O)Nc2ccc(F)c([N+](=O)[O-])c2)cc1C	-	-	-	-	-
O=C(NCCC1=CCCCC1)C(=O)NCC1OCCCN1S(=O)(=O)c1ccccc1 (stereo not given)	9.2µM	-	-	-	-
O=C(O)c1ccc(Cl)c(NCc2cccs2)c1	-	-	?	-	?
CCOC(=O)CN1CCC(C2(c3cc4ccccc4[nH]3)OCCO2)CC1	-	-	-	.	.
Cc1nc(N)nc(N)c1CCCc1ccc(Cl)c(Cl)c1	?	-104	?	-	-
C=C1C(=O)[C@]23C[C@H]1CCC2[C@@]1(C)C(C[C@@H]3O)[C@](C)(C(=O)OC)CC[C@@H]1OC(C)=O (stereo not given in full)	16µM	-116	?	.	.
COc1ccc(C(C)=O)cc1Cn1c(C)c(C(=O)NCc2ccc(C(F)(F)F)cc2)sc1=O	?	-	-	.	.
COc1ccccc1CNC(=O)CCCn1c(=O)c2ccccc2n(Cc2ccccc2F)c1=O	-	.	-	.	.
CC1=Nc2ccccc2/C1=C/c1sc(=N)n(-c2nccs2)c1O	-	-	7.3µM	-[9.22 µM]	?
SMILES	KB-V1 cytotox	IL1B secr inh	KB-3-1 cytotox	SW480 rereplic	MCF10A rereplic
O=C(Nc1ccccn1)c1cccc(S(=O)(=O)N2CCCC2)c1	.	-	.	-	-
Cc1cc(C)c(S(=O)(=O)n2ccc3ccccc32)c(C)c1	?	-	23µM	-	?
COc1ccc(NC(=O)CN(C)C(=O)CCc2c[nH]c3ccccc23)cc1	-	-	-	-	-
CCN(CCCn1c(=S)[nH]c2ccc(N3CCOCC3)cc2c1=O)c1ccccc1	?	-	-	?	18.4µM
CCOC(=O)C1=C(C)N=c2s/c(=C\c3ccncc3)c(=O)n2C1c1ccc2c(c1)OCO2 (stereo not given)	-	-67	-	-	?
Cc1cccc(OCCCCc2c(C)n[nH]c2C)c1	-	-	-	?	?
Cc1ccc2[nH]c(C(=O)NN=C3CCCCC3)c(-c3ccccc3)c2c1	?	-	-	?	16.4µM
COc1ccc(S(=O)(=O)NCCc2c(C)nn(C)c2Oc2ccccc2)cc1	?	-	-	-	-
Cc1ccc(S(=O)(=O)N(C)C[C@@H]2OCc3ccccc3-c3c(n(C)c4ccccc34)C(=O)N([C@H](C)CO)C[C@@H]2C)cc1	?	-	?	.	.
CCCCN(CC)CCNC(=O)c1cc2c(=O)[nH]c3ccc(C)cc3c2s1	-	-100	?	-	-
CC(CC(=O)Nc1ccc(Cl)c(S(=O)(=O)N2CCOCC2)c1)c1ccccc1 (stereo not given)	2.1µM	-	4.6µM	-	?
C=C1C(=O)[C@]23C[C@H]1CC[C@H]2[C@]1(C)[C@@H](OC(C)=O)CC[C@@](C)(C(=O)OC)[C@H]1C[C@@H]3OC(C)=O	-	-116	?	.	.
Cc1ccc(C)c(-n2c(N)c(C#N)c3nc4ccccc4nc32)c1	-	.	-	.	.
COCCNC(=S)NN=C1CCCCCC1	-	-	-	?	8.2µM
CCCSc1nc2cc(C)c(C)cc2n1CC(C)O (stereo not given)	?	-	-	-	-
O=[N+]([O-])c1ccc(/C=N/NC(=S)Nc2ccc(Cl)cc2Cl)s1	?	-	?	21µM	?
CCOC(=O)c1c(NC(=O)C(=O)N/N=C/c2ccc(OCC)cc2)sc2c1CCCCC2	16µM	-	-	-	-
CCc1nc2oc3ccccc3c(=O)c2c(=O)n1-c1ccc(C)cc1	-	-	-	-	-
COc1cc(CNC(=O)c2ccc3c(c2)c(C)c(C)n3Cc2cccc(C)c2)cc(OC)c1OC	-	.	-	.	.
COCCCNC(=O)CSc1nc2sc(C(=O)OC)c(C)c2c(=O)n1N	-	-	-	-[1.84 µM]	-
Cc1cc(-c2nnc(-c3ccccc3)c(-c3ccccc3)n2)c(C)o1	-	?	-	?	?
Cc1oc(-c2ccc(Cl)cc2)nc1CN1CCCC(C(=O)NCc2ccc(Cl)cc2)C1 (stereo not given)	-	.	-	.	.
O=C(c1ccc2c3c(cccc13)CC2)C1CCCN(Cc2cccnc2)C1 (stereo not given)	-	-78.1	-	-	-
COc1cccc(CN2CCCC(C(=O)Nc3ccc(-c4cscn4)cc3)C2)c1 (stereo not given)	21µM	-	?	?	-
Cc1ccc(NC(=O)C2CCCN(C(=O)c3ccc(Cl)cc3)C2)cc1 (stereo not given)	?	-	-	-	-
SMILES	KB-V1 cytotox	IL1B secr inh	KB-3-1 cytotox	SW480 rereplic	MCF10A rereplic
CC1CCCCC1NC(=O)CSc1nnc(COc2ccc(Cl)cc2)o1 (stereo not given)	-	-	?	-	-
CCCCCCCCNc1ccc(/C=C/c2ccnc3ccccc23)cc1	-	.	-	.	.
CCOc1cc(/C=C(/C#N)c2nc3ccccc3[nH]2)ccc1OCc1ccc(C(=O)O)o1	-	-	?	-	-
Cc1ccsc1C(=O)N1CCC1(C)C(=O)Nc1cccc(C#N)c1 (stereo not given)	-	-	-	.	.
CN1CCCC(CC2Oc3ccccc3Sc3ccccc32)C1 (stereo not given)	?	-73	?	?	?
Cc1ccc(C(=O)O)cc1NC(=O)CSc1ncnc2sc3c(c12)CCC3	-	-	-	-	-
O=C(N/N=C/c1ccc(F)cc1)c1sccc1OCc1ccc(F)cc1	7.3µM	-	?	9.2µM	7.3µM
